Measured values: PubChem BioAssay (NCI)
Compounds without any hit were thinned out: in the full panel of roughly 83,000, 20% have a hit.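 Treatment: one concentration, 48 hours, 96-well format. Scoring: percent growth, with anything below 10 considered active.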 Unmarked numbers belong to inactive results. The source made the active and inactive calls.

Key:
Assay in all cases: NCI-60 one-dose screen, 48 h (100 = growth as untreated, 0 = no growth, -100 = all killed)
SK-MEL-2 melanoma = details: 10 µM
EKVX NSCLC = details: 10 µM
SN12C renal = details: 10 µM
UO-31 renal = details: 10 µM
TK-10 renal = details: 10 µM unless noted
ACHN renal = details: 10 µM
CAKI-1 renal = details: 10 µM
A498 renal = details: 10 µM
CCRF-CEM leukemia = details: 10 µM
MOLT-4 leukemia = details: 10 µM
SR leukemia = details: 10 µM
RPMI-8226 leukemia = details: 10 µM
OVCAR-5 ovarian = details: 10 µM
OVCAR-4 ovarian = details: 10 µM
OVCAR-3 ovarian = details: 10 µM
HS 578T breast = details: 10 µM
NCI/ADR-RES ovarian = details: 10 µM
OVCAR-8 ovarian = details: 10 µM
SK-OV-3 ovarian = details: 10 µM
IGROV1 ovarian = details: 10 µM

| Structure (SMILES) | growth (SK-MEL-2 melanoma) | growth (EKVX NSCLC) | growth (SN12C renal) | growth (UO-31 renal) | growth (TK-10 renal) | growth (ACHN renal) | growth (CAKI-1 renal) | growth (A498 renal) | growth (CCRF-CEM leukemia) | growth (MOLT-4 leukemia) | growth (SR leukemia) | growth (RPMI-8226 leukemia) | growth (OVCAR-5 ovarian) | growth (OVCAR-4 ovarian) | growth (OVCAR-3 ovarian) | growth (HS 578T breast) | growth (NCI/ADR-RES ovarian) | growth (OVCAR-8 ovarian) | growth (SK-OV-3 ovarian) | growth (IGROV1 ovarian) |
| --- | --- | --- | --- | --- | --- | --- | --- | --- | --- | --- | --- | --- | --- | --- | --- | --- | --- | --- | --- | --- |
| Nc1ncnc2c1nc(N)n2C1OC(CO)C(O)C1O (stereo not given) | -11.6% (active) | -33.2% (active) | -22.8% (active) | -53.9% (active) | -14.2% (active) | 2.76% (active) | -28.6% (active) | -80.3% (active) | 1.73% (active) | 1.73% (active) | -3.14% (active) | 5.98% (active) | -12.9% (active) | -2.8% (active) | -12.9% (active) | -13.9% (active) | -45.2% (active) | – | – | – |
| CCOc1ccc(Br)cc1/C=N\N=C\c1cc(Br)ccc1OCC | 109% | 107% | 102% | 88.8% | 111% | 104% | 90.8% | 141% | -3.92% (active) | 102% | – | 95.5% | 107% | 113% | 96.8% | 143% | 120% | 95.6% | 117% | 103% |
| Oc1ccc2c(c1)OCC1(O)Cc3cc(O)c(O)cc3C21 (stereo not given) | 65.7% | 107% | 100% | 58.9% | 106% | 104% | 85.5% | 99.1% | 71.5% | 316% | 78.4% | 62.5% | 96.3% | – | 93.7% | – | 91.7% | – | 193% | 75.3% |
| C#CC(C)(O)c1ccc(Cl)cc1 (stereo not given) | 106% | 98.6% | 113% | 99.4% | 106% | 110% | 103% | 98% | 103% | 107% | 96.6% | 101% | 107% | 102% | – | 106% | 92.4% | – | 90.3% | 111% |
| Cc1cc(=O)cc(C)n1-c1ccccc1 | 104% | 107% | 89.3% | 90% | 96.3% | 102% | 95% | 103% | 92.4% | 102% | – | 97.6% | 98.3% | 100% | 120% | 113% | 98.9% | 109% | 94.7% | 114% |
| O=S(=O)(O)c1ccc(Cl)c(Cl)c1 | 103% | 91.4% | 97.9% | 79.4% | 100% | 97.3% | 84.8% | 99.4% | 103% | 109% | 99.8% | – | 112% | 106% | 123% | 120% | 106% | 114% | 103% | 122% |
| CC1CC(O)CC(C)(C)C1 (stereo not given) | 105% | 98.8% | 104% | 85.6% | 102% | 107% | 98.9% | 98.7% | 96.4% | 100% | 106% | – | 97.1% | – | 93.5% | – | 110% | 102% | 103% | 103% |
| O=C(O)CCCCNC(=O)c1ccccc1 | 113% | 103% | 115% | 100% | 101% | 115% | 107% | 91.4% | 110% | 106% | 95.7% | 103% | – | – | – | 108% | 94.8% | 108% | 97.9% | 108% |
| CCOC(=O)CCCS(C)(=O)=O | 90.7% | 113% | 97.4% | 90.5% | 102% | 104% | 117% | 96.8% | 113% | 96.5% | – | 124% | 97.4% | 103% | 127% | 101% | 103% | 108% | 103% | 120% |
| O=C(N/N=C\c1cc(Br)cc(Br)c1O)N/N=C/c1cc(Br)cc(Br)c1O | -23.8% (active) | 69.3% | 59% | 31% | 65.5% | 52.2% | 41.4% | 70.4% | 3.69% (active) | 36.4% | -18.4% (active) | 19.3% | 64.6% | 43.4% | 12.1% | 60.6% | 35.6% | – | 79.7% | – |
